For 18 compounds, Potency results are on record in PubChem BioAssay (NCATS).

Records with an inconclusive call do not appear. A call without a number means that no potency is given here. The source made the active and inactive calls. Calls follow the shape of the dose curve; as a rule, active = well fitted inhibition curve with a large enough effect; inconclusive = small, poorly fitted or top-dose-only effect; inactive = flat fitted curve, though single readings scatter.

Chain of Calcium and integrin-binding protein 1 (Homo sapiens) (Q99828 whole entry, looked up): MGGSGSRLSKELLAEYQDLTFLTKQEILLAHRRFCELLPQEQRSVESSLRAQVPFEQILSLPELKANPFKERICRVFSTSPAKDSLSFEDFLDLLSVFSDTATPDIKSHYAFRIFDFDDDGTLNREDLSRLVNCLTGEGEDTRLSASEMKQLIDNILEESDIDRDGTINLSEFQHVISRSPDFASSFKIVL

This assay concerns the target Calcium and integrin-binding protein 1 (Homo sapiens) (UniProt Q99828). Kind of assay: Primary qHTS for Identification of Calcium Integrin Binding Protein 1 (CIB1) Competitor (AID 1508620).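 Also: GST tagged CIB1 binding a fluorescein labelled alphaIIb integrin peptide tracer; top concentration of the series differs between compounds.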 The conditions noted are these: CIB1-GST / FITC-alphaIIb peptide fluorescence polarization; series mostly up to 114 µM. In outline: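 CIB1-GST (1 uM final) and compound incubated 15 min at room temperature before adding FITC-alphaIIb peptide tracer (100 nM final). Competition for binding read by fluorescence polarization (ex 480, em 540) after another 15 min at room temperature.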
(In general: qHTS replaces the single test concentration by a dilution series.)
`CN(C)c1ccc(/C=C/C(=O)Nc2cccc([S+](=O)([O-])Nc3ccccc3F)c2)cc1`: the Potency entry is “inactive”.

Take `O=C1c2ccccc2C(=O)N1c1cccc2cnccc12`: the Potency entry is “inactive”.

Take `CCCCN(C)C(=O)Cn1nc(-c2ccc(C(C)(C)C)cc2)ccc1=O`: the Potency result was “inactive”.

For `COc1ccc(C2Nc3ccccc3C(=O)N2Cc2cccc(C(F)(F)F)c2)cc1COc1ccc(NC(C)=O)cc1` (stereo not drawn), the Potency result is “inactive”.

Turning to `Cc1cc(C)n2ncc(C(=O)Nc3ccc(C#N)cc3)c2n1`, the Potency result is “inactive”.

For the compound `CCOC(=O)c1c(/C=N/Nc2ccccc2)c2sc(C)cc2n1C`, the Potency result was “inactive”.

As to `Cc1ccc(-c2ccc(=O)n(CC(=O)N(C)C3CCCCCC3)n2)cc1`, the Potency entry is “inactive”.

`O=C1Cc2cc(S(=O)(=O)N3CCN(c4ccc(C(F)(F)F)cc4)CC3)ccc2N1`: the Potency result was “inactive”.

Turning to `Cc1sc(C)c2c1C(=O)NS2(=O)=O`, the Potency result was “inactive”.

Turning to `c1c[nH]c(C2CCN(c3ncc(-c4ccc5c(c4)OCCCO5)s3)CC2)n1`, the Potency result was “inactive”.

Consider `COc1ccnc(NCc2ccc(O)c3ncccc23)c1`, for which the Potency result is “inactive”.

In the case of `CCc1nn2c(=O)cc(-c3ccncc3)nc2s1`, the Potency result is “inactive”.

For the compound `Clc1cccc(-c2ccc3ncnc(NCc4ccc5c(c4)OCO5)c3c2)c1`, the Potency entry is “inactive”.

Turning to `CN(C)c1cccc(-c2cc(N3CCC(C(N)=O)CC3)ncn2)c1`, the Potency result was “inactive”.

`Cc1ccc(OCCn2c(CCNC(=O)/C=C/c3ccccc3Br)nc3ccccc32)cc1`: the Potency result was “inactive”.

As for `Nc1ncc(S(=O)(=O)N2CCOCC2)s1`, the Potency result is “inactive”.

As to `Cc1cnc(-c2ccccc2OC(C)C)nc1NCc1ccc(-n2ccnn2)cc1`, the Potency result was “inactive”.

Regarding `O=C(Nc1ccc2ccccc2c1)Nc1nnc(-c2ccccc2F)s1`, the Potency entry was “inactive”.
